For seven molecules, growth results are on record in PubChem BioAssay (NCI).

Among the test systems are MOLT-4 leukemia; SR leukemia; RPMI-8226 leukemia; OVCAR-8 ovarian; OVCAR-5 ovarian; OVCAR-4 ovarian; SK-OV-3 ovarian; IGROV1 ovarian; OVCAR-3 ovarian; HS 578T breast; NCI/ADR-RES ovarian; T-47D breast; BT-549 breast; MDA-MB-435 melanoma; SW-620 colon; MCF7 breast; HCT-116 colon; HCC-2998 colon; KM12 colon.
What all share (assay): NCI-60 one-dose screen, 48 h (100 = growth as untreated, 0 = no growth, -100 = all killed)
Details in all cases: 10 µM unless noted

“And” between values parts separate entries of the source, which are not always exact repeats. Equal entries are not always repeated. Compounds without any hit were thinned out: in the full panel of roughly 83,000, 20% have a hit.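 Step 1: grow cells in 96-well plates. Step 2: add test compound at a single concentration. Step 3: incubate 48 h. Step 4: record percent growth.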 A number with no mark means an inactive call. The source made the active and inactive calls. Rule for the calls: active = growth percent below 10; inactive = the rest.

As to `C[C@]12CCc3nc(-c4ccc(O)c(O)c4)sc3C1=CC[C@@H]1[C@@H]2CC[C@]2(C)C(=O)CC[C@@H]12`, the growth in the assay on MOLT-4 leukemia was 45.4%; in the assay on SR leukemia, 39.3%; with RPMI-8226 leukemia, 9.9% (active); with OVCAR-8 ovarian, 29.9%; in the assay on OVCAR-5 ovarian, 112%; in the assay with OVCAR-4 ovarian, 67.1%. In addition, the growth was 89.7% in the assay on SK-OV-3 ovarian; 38.6% in the assay with IGROV1 ovarian; 87.5% in the assay on OVCAR-3 ovarian; 66.8% in the assay on HS 578T breast; 73.7% with NCI/ADR-RES ovarian; 69% in the assay on T-47D breast. Further, the growth with BT-549 breast was 58.1%; with MDA-MB-435 melanoma it was 71.3%; in the assay with SW-620 colon, 55.4%; in the assay on MCF7 breast it was 48.4%; in the assay on HCT-116 colon it was 26%; with HCC-2998 colon, 99.2%. In the assay on KM12 colon, the growth is 90.8%.
As for `COC(=O)C12C3C4C1C1C2C3C41NC(=O)c1csc([C@@H](C[C@H](C(C)C)N(C)C(=O)[C@@H](NC(=O)[C@H]2CCCCN2C)C2CC2)OC(C)=O)n1` (stereo partly drawn), the growth was 19.2% with MOLT-4 leukemia; 19.1% in the assay with SR leukemia; 21.7% in the assay on RPMI-8226 leukemia; 18.9% in the assay on OVCAR-8 ovarian; 31.6% with OVCAR-5 ovarian; 49.9% with OVCAR-4 ovarian. The growth in the assay on SK-OV-3 ovarian is 7.71% (active); in the assay on IGROV1 ovarian, 32.7%; in the assay on OVCAR-3 ovarian, -4.31% (active); with HS 578T breast, 28.1%; with NCI/ADR-RES ovarian it was 40.7%; in the assay with T-47D breast, 61.4%. Also, the growth in the assay with BT-549 breast is -17.2% (active); in the assay with MDA-MB-435 melanoma, -29.7% (active); in the assay on SW-620 colon it was 26.1%; with MCF7 breast it was 18.8%; in the assay with HCT-116 colon it was 2.94% (active); in the assay with HCC-2998 colon it was 28.4%. Also, in the assay with KM12 colon, the growth is 5.25% (active).
Consider `Oc1ccccc1C=NCCN=Cc1ccccc1O.[Fe]`, for which the growth in the assay on MOLT-4 leukemia was 30.7%; with SR leukemia it was 73.2%; in the assay on RPMI-8226 leukemia, 88.6%; in the assay on OVCAR-8 ovarian, 84.7%; in the assay on OVCAR-5 ovarian, 118%; in the assay with OVCAR-4 ovarian, 117%. The growth in the assay with SK-OV-3 ovarian is 101%; with IGROV1 ovarian, 71.2%; with OVCAR-3 ovarian, 112%; in the assay with HS 578T breast, 77.3%; in the assay on NCI/ADR-RES ovarian, 104%; in the assay with T-47D breast, 97.7%. Also, the growth with BT-549 breast was 110%; with MDA-MB-435 melanoma it was 31.1%; in the assay on SW-620 colon, 66.1%; in the assay with MCF7 breast, 70.4%; in the assay on HCT-116 colon it was 77%; in the assay on HCC-2998 colon it was 111%. Also, the growth with KM12 colon is 93%.
In the case of `O=C(O)C(O)c1ccc(Cl)cc1` (stereo not drawn), the growth is 113% with MOLT-4 leukemia; 102% with SR leukemia; 111% and 92.1% in the assay on RPMI-8226 leukemia; 109% and 103% in the assay on OVCAR-8 ovarian; 110% in the assay on OVCAR-5 ovarian; 102% and 109% in the assay on OVCAR-4 ovarian. Moreover, the growth was 101% and 108% in the assay with SK-OV-3 ovarian; 110% and 111% in the assay with IGROV1 ovarian; 116% and 104% in the assay with OVCAR-3 ovarian; 102% and 99.7% in the assay on HS 578T breast; 106% and 107% in the assay with NCI/ADR-RES ovarian; 93.1% and 138% in the assay with T-47D breast. The growth is 101% and 103% with BT-549 breast; 105% and 115% with MDA-MB-435 melanoma; 107% and 103% with SW-620 colon; 97.1% and 106% with MCF7 breast; 93.7% and 95.1% in the assay on HCT-116 colon; 98.3% and 108% in the assay with HCC-2998 colon. Besides, the growth with KM12 colon is 108% and 100%.
On to `NC(=O)Oc1cc(OC(N)=O)cc(N(CCCl)CCCl)c1`, for which the growth was 13.1% in the assay with MOLT-4 leukemia; -17.1% (active) with SR leukemia; 59.7% with RPMI-8226 leukemia; 28.5% in the assay with OVCAR-8 ovarian; 91.3% in the assay with OVCAR-5 ovarian; 74.7% with OVCAR-4 ovarian. Moreover, the growth with SK-OV-3 ovarian is 76%; in the assay with IGROV1 ovarian it was 91.2%; in the assay on OVCAR-3 ovarian, 82.8%; in the assay on HS 578T breast, 107%; in the assay on NCI/ADR-RES ovarian, 54.9%; in the assay on T-47D breast it was 53.6%. Further, the growth in the assay on BT-549 breast was 68.2%; in the assay with MDA-MB-435 melanoma, 65.2%; in the assay on SW-620 colon, 60.8%; with MCF7 breast, 31.8%; with HCT-116 colon, 61.9%; with HCC-2998 colon, 103%. Further, the growth with KM12 colon is 82.3%.
Turning to `Cc1c(C)c(N)c(C)c(C)c1N`, the growth in the assay on MOLT-4 leukemia is 84.1%; in the assay on SR leukemia, 69.5%; in the assay with RPMI-8226 leukemia it was 98.7%; with OVCAR-8 ovarian, 83.8%; in the assay on OVCAR-5 ovarian, 85.1%; in the assay on OVCAR-4 ovarian it was 75.6%. Also, the growth with SK-OV-3 ovarian was 91.3%; in the assay on IGROV1 ovarian, 80.7%; with OVCAR-3 ovarian it was 115%; with HS 578T breast, 114%; in the assay on NCI/ADR-RES ovarian it was 96.1%; with T-47D breast, 92.6%. Moreover, the growth was 104% in the assay with BT-549 breast; 107% with MDA-MB-435 melanoma; 51.8% in the assay with SW-620 colon; 46.5% in the assay with MCF7 breast; 59.3% in the assay with HCT-116 colon; 106% with HCC-2998 colon. The growth in the assay with KM12 colon was 98.4%.
Turning to `O=C=Nc1ccc(Br)cc1`, the growth in the assay on MOLT-4 leukemia is 111%; in the assay with SR leukemia it was 98.5%; with RPMI-8226 leukemia, 98.9%; in the assay with OVCAR-8 ovarian it was 107%; with OVCAR-5 ovarian it was 109%; with OVCAR-4 ovarian, 98.5%. For the same molecule, the growth with SK-OV-3 ovarian is 99.1%; in the assay on IGROV1 ovarian, 112%; in the assay with OVCAR-3 ovarian, 105%; in the assay with HS 578T breast, 106%; with NCI/ADR-RES ovarian, 107%; with T-47D breast, 92.2%. Moreover, the growth was 98.3% in the assay on BT-549 breast; 108% in the assay on MDA-MB-435 melanoma; 103% in the assay with SW-620 colon; 97.8% in the assay with MCF7 breast; 94.3% with HCT-116 colon; 100% in the assay on HCC-2998 colon. For the same molecule, the growth in the assay with KM12 colon is 105%.
